From PubChem BioAssay AID1259400 (National Center for Advancing Translational Sciences (NCATS), 2018)
Out of some 350,000 compounds screened, about 2,100 (0.6%) were called active. Not shown: some 1% with an inconclusive outcome. The sample holds actives, similar compounds and a random draw of the others, so the mix is not that of the screen.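 The calls were made as follows: active = activity change of -60% or lower, but not beyond a set lower limit; inconclusive = change between -60% and -40%, or beyond the set limit; inactive = change above -40%.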

These compounds were tested against Relaxin receptor 1 (Homo sapiens) (UniProt Q9HBX9) (assay: qHTS Assay for Antagonists of the Relaxin Receptor RXFP1). Settings: HEK293-RXFP1, relaxin-stimulated cAMP HTRF, 30 min; at 57.5 µM; hits give low values.
Sequence of Relaxin receptor 1 (Homo sapiens) (Q9HBX9 whole entry, looked up): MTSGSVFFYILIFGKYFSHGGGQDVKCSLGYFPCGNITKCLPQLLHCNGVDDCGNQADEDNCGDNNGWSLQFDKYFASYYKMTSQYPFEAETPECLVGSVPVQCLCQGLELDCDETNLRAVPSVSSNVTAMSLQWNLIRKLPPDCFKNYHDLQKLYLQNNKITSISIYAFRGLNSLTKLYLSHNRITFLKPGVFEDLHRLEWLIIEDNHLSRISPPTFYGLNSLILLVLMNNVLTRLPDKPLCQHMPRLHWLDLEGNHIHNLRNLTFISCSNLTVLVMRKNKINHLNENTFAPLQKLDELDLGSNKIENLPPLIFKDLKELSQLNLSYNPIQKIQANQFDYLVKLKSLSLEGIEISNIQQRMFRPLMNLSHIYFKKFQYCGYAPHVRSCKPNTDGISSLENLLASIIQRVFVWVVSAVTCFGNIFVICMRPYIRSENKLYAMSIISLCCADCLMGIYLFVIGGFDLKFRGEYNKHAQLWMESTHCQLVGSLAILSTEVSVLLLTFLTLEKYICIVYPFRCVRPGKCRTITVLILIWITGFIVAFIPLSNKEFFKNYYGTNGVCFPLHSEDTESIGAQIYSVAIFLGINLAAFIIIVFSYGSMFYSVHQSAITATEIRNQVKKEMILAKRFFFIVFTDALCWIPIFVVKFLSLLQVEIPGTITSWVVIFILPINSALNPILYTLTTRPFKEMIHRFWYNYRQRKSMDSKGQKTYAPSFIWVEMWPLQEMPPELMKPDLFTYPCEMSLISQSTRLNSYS
% is scaled to controls: 0 for no effect and ±100 for the full control effect.

Row | SMILES | activity change, negative = inhibition
1 | CC(C)N(C(=O)CSc1nnc(NC2CC2)s1)c1ccccc1 | -4.86% (inactive)
2 | Cc1ccc(-n2ncc3c2CCCC3NC(=O)c2cnccn2)cc1C (configuration not stated) | -3.03% (inactive)
3 | Cc1ccc(CCNC(=O)c2nnc(Cc3cccc(F)c3)o2)cc1 | -3.15% (inactive)
4 | CN[C@@H]1[C@@H](O)[C@@H](O[C@@H]2[C@H](O)[C@H](O[C@H]3OC(CN)=CC[C@H]3N)[C@@H](N)C[C@H]2N)OCC1(C)O (some centres not stated) | -9.15% (inactive)
5 | COc1ccc(-c2csc(Nc3cccc(C)n3)n2)cc1OC | -15.8% (inactive)
6 | COc1ccc(C(=O)NC2CCCc3c2cnn3-c2cccc(C)c2C)c(OC)n1 (configuration not stated) | -116% (active)
7 | O=C(c1ccco1)n1nc(-c2ccc(Cl)cc2)nc1NCc1ccccc1 | -6.49% (inactive)
8 | CCc1nc2nc(C)cc(Nc3ccc(F)c(Cl)c3)n2n1 | -7.58% (inactive)
9 | Cc1nnnn1/C(=C\c1ccccc1)C(=O)OCC(=O)N1CC2(C)CC1CC(C)(C)C2 (configuration not stated) | -62.1% (active)
10 | CSc1ccccc1NC(=O)CCS(=O)(=O)c1nc(-c2cccs2)cc(C(F)(F)F)n1 | 0.767% (inactive)
11 | COc1ccc(N2CCN(C(=O)CNC(=O)c3ccc(Br)o3)CC2)cc1 | -3.36% (inactive)
12 | CSc1ccccc1-c1nnc(NC(=O)c2ccc3c(c2)OCCO3)o1 | 23.7% (inactive)
13 | COc1ccc(Cl)cc1N(CC(=O)N1CCCCC1)S(C)(=O)=O | 15.3% (inactive)
14 | S=c1[nH]nc(-c2cc(-c3ccsc3)n[nH]2)n1-c1ccccc1 | -4.32% (inactive)
15 | Cc1cc(NC(=O)CSc2nnc(-c3ccc(Cl)s3)o2)no1 | -21% (inactive)
16 | COc1ccc(CCNC(=O)c2cn(C)c3ccc(S(=O)(=O)N(C)C4CCCCC4)cc3c2=O)cc1OC | -10.4% (inactive)
17 | COc1cc(C(=O)NCc2ccc3c(c2)cc(C)n3C)cc(OC)c1OC | 12% (inactive)
18 | CN(C)C(=O)COC(=O)c1cccc(S(=O)(=O)N2CC3(C)CC2CC(C)(C)C3)c1 (configuration not stated) | 8.67% (inactive)
19 | COc1ccc(S(=O)(=O)NCC(c2ccc(N(C)C)cc2)N2CCc3ccccc32)cc1OC (configuration not stated) | -3.43% (inactive)
20 | O=c1cnnc(Nc2ccccc2F)[nH]1 | -93.6% (active)
21 | CCN1CCC(O)(/C=C/c2ccc(C)cc2)C(C(=O)/C=C/c2ccc(C)cc2)C1 (configuration not stated) | -75.3% (active)

Row | SMILES | activity change, negative = inhibition
22 | CCc1nc(-c2cc(S(=O)(=O)N3CCN(c4ccc(OC)cc4)CC3)ccc2OC)no1 | 0.921% (inactive)
23 | CCC1(CC)Cc2ccccc2-c2nc(CCl)[nH]c(=O)c21 | -80.4% (active)
24 | CC(C)OCC(O)CN1CCN(C(c2ccccc2)c2ccccc2)CC1 (configuration not stated) | -2.44% (inactive)
25 | CCCCOCCOC(=O)c1cccnc1 | 8.56% (inactive)
26 | CC(=O)C1=C(C)NC(C)=C(C(C)=O)C1c1cn(-c2ccccc2)nc1-c1cccs1 | -18.3% (inactive)
27 | CCCc1c2oc(C(=O)O)cc(=O)c2cc2c(=O)cc(C(=O)O)n(CC)c12 | -5.22% (inactive)
28 | O=C(CSc1nc(=O)[nH]c2c1CCCC2)Nc1cc(C(F)(F)F)ccc1Cl | 6.44% (inactive)
29 | CCN(CC)CCCNC(=O)c1ccc2c(=O)n(Cc3ccc4c(c3)OCO4)c(=S)[nH]c2c1 | -14.7% (inactive)
30 | CC(=O)N/N=C(\C)c1ccc(Br)cc1Br | 3.93% (inactive)
31 | CC(Nc1nc(N2CCCC2)nc2ccccc12)c1ccccc1 (configuration not stated) | -10.3% (inactive)
32 | CC(C)Cn1c(=O)c2ccccc2n2c(CCC(=O)NCc3ccccn3)nnc12 | 1.58% (inactive)
33 | Cc1ccc(Cl)cc1N1CCN(C(=O)c2cnc3c(-c4ccc(F)cc4)c(C)nn3c2C)CC1 | -19.1% (inactive)
34 | CCN1CCN(c2ncnc3c2cnn3-c2ccc(C)c(C)c2)CC1 | -9.99% (inactive)
35 | Oc1c(Cl)cc(Cl)c(Cl)c1Cc1c(O)c(Cl)cc(Cl)c1Cl | -62.6% (active)
36 | Cc1cc(NC(=O)CSc2ncc(C(F)(F)F)cc2Cl)no1 | -64.7% (active)
37 | COc1ccccc1C(=O)Nc1c(C(=O)N(C)Cc2ccccc2)sc2nc(C)c(Cl)c(C)c12 | -8.81% (inactive)
38 | COc1cccc(NC(=O)CSc2nnc(-c3cccnc3)o2)c1 | -83.2% (active)
39 | O=C(C[n+]1ccc2c(c1)nnn2-c1ccccc1)c1ccc(Cl)cc1 | -11.1% (inactive)
40 | CN(C(=O)CSc1nnc(NC(=O)Nc2ccccc2)s1)c1ccccc1 | -2.91% (inactive)
41 | COc1ccc(NC(=O)NC(C)c2c(-n3cccc3)sc(C)c2C)cc1OC (configuration not stated) | -9.76% (inactive)
42 | CC(C)(C)c1ccc(S(=O)(=O)Nc2ccc(O)c(Sc3nc4ccccc4s3)c2)cc1 | -31% (inactive)
